# Source: PubChem BioAssay AID1930 (Vanderbilt High Throughput Screening Facility, 2009)
# Activity calls are given as the source filed them. How the calls were made is not given here.
# Biological target: Muscarinic acetylcholine receptor M2 (Homo sapiens) (UniProt P08172)
# Experiment: ACh potency shift at human M2 – cell-based, Gqi5 chimera, calcium, selectivity assay for M4 PAM project (AID 1930)
# Sequence of Muscarinic acetylcholine receptor M2 (Homo sapiens) (P08172 whole entry, looked up): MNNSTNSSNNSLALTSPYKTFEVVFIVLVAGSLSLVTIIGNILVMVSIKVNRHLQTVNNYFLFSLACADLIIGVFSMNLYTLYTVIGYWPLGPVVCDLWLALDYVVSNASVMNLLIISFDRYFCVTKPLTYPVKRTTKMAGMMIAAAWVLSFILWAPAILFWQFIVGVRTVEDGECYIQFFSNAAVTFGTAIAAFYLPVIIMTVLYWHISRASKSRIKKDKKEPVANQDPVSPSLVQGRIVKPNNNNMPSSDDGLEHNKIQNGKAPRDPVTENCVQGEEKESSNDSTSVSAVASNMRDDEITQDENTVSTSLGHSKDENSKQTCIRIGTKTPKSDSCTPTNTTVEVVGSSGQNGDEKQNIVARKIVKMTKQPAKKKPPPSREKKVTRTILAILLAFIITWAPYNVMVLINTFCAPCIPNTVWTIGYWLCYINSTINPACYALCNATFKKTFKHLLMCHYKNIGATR
row,Compound,outcome
1,Cc1cc(OCc2ccncc2)nc2sc(C(=O)NCc3cc(F)ccc3F)c(N)c12,inactive
2,Cc1cc(OCc2ccncc2)nc2sc(C(=O)NCc3cccc(F)c3F)c(N)c12,inactive
3,COc1ccc(CNC(=O)c2sc3nc(OCc4ccncc4)cc(C)c3c2N)cc1,inactive
4,Cc1cc(OCCN2CCOCC2)nc2sc(C(=O)NC(C)(C)C)c(N)c12,inactive
